Measured values as given in PubChem BioAssay AID686978 (National Center for Advancing Translational Sciences (NCATS), 2013).
Hit rate of the full screen: of about 420,000 compounds, about 64,000 (15%) were called active. Another 27% or so got no clear call; they are omitted. A selection follows. Values without a mark were called inactive. The call rests on the fitted dose curve; in most records, active means well fitted inhibition curve with a large enough effect; inconclusive means small, poorly fitted or top-dose-only effect; inactive means flat fitted curve, though single readings scatter.

Assay: qHTS for Inhibitors of human tyrosyl-DNA phosphodiesterase 1 (TDP1): qHTS in cells in absence of CPT; further: nearly all actives have a fitted effect of over 55% in size
Conditions: DT40 Tdp1-/- hTDP1 cells, no CPT, ATP luminescence, 48 h; activity change, negative = growth inhibition: at 46.2 µM (top of the series)
Summary of the method: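 Compound effects on proliferation are scored in DT40 Tdp1-/-;hTDP1 cells in the absence of CPT. ATP levels (CellTiter-Glo luminescence) are recorded after a ≥48 hr, 37 °C incubation.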
On the % scale 0 is the no-effect control and ±100 the full control effect; potency means the concentration at half of the fitted maximal effect.

| Structure (SMILES) | activity change, negative = growth inhibition [%] | Potency |
| --- | --- | --- |
| O=C(CNC(=O)Cc1ccccc1)N=Nc1c(O)[nH]c2ccc(Br)cc12 | -29.5 | – |
| COc1ccccc1NC(=O)CCC(=O)OC(C)C(=O)c1ccccc1 (stereo not given) | 10.1 | – |
| O=C(NCc1ccco1)/C(=C/c1ccco1)NC(=O)c1ccccc1 | -12.2 | – |
| O=C(NCCOc1ccccc1)c1ccccc1 | -0.273 | – |
| NC(=O)c1sc(-c2ccsc2)cc1N | -17.9 | – |
| CCc1nnc(NC(=O)CCCSc2nc3ccccc3[nH]2)s1 | -6.59 | – |
| Cc1ccc(NC(=O)NC2CCCCC2)cc1S(=O)(=O)N1CCOCC1 | -4.9 | – |
| CCOCCOC(=O)C1=C(C)NC(=O)NC1c1ccc2c(c1)OCO2 (stereo not given) | 5.25 | – |
| COc1ccccc1-c1nnc(SCC(=O)Nc2cc(C)on2)o1 | 8.42 | – |
| CCOC(=O)c1cnc(Nc2nc3ccccc3o2)nc1CSC(=S)N1CCCCC1 | – | 0.0326 µM (active) |
| O=C(Nc1ccc(N2CCCC2=O)cc1)c1cncc(Br)c1 | -23.8 | – |
| Cc1ccc(S(=O)(=O)N/N=C\c2cc3c(cc2[N+](=O)[O-])OCO3)cc1 | – | 18.4 µM (active) |
| COc1cc(CN(C)Cc2nc3cc(C(F)(F)F)ccc3c(=O)[nH]2)ccc1OC(F)F | – | 18.4 µM (active) |
| O=C1NC[C@@H](c2ccccc2)OC(=O)[C@H](Cc2ccc(F)cc2)CC/C=C/C[C@H]1CC(=O)N(CCO)Cc1ccccc1 | – | 14.6 µM (active) |
| CCNc1nc(Oc2ccc(C(=O)OC)cc2)nc(N2CCOCC2)n1 | -20.1 | – |
| OC(CNCC1CCCO1)Cn1c2ccc(Br)cc2c2cc(Br)ccc21 (stereo not given) | – | 18.4 µM (active) |
| CC(C)CNC(=O)COC(=O)/C=C/c1ccccc1[N+](=O)[O-] | -0.949 | – |
| Cc1cc(NC(=O)COC(=O)/C=C/c2ccc(C)o2)no1 | 18.1 | – |
| COc1ccc(CNC(=O)C2CCCC2)cc1 | -24 | – |
| CCOc1ccc(-n2cnnn2)cc1S(=O)(=O)N1CCC(C)CC1C (stereo not given) | -22.2 | – |
| Cc1cc(/C=N/NC(=O)c2cccnc2)c(C)n1CC(C)C | -0.506 | – |
| CS(=O)(=O)N1CCc2cc(C(=O)Nc3ccccc3)ccc21 | -3.41 | – |

| Structure (SMILES) | activity change, negative = growth inhibition [%] | Potency |
| --- | --- | --- |
| COc1ccc(N(CC(=O)Nc2cc(OC)ccc2OC)S(=O)(=O)c2c(C)noc2C)cc1 | – | 23.1 µM (active) |
| Fc1ccc(-c2ccc(-c3nn4c(-c5ccco5)nnc4s3)o2)cc1 | -28.6 | – |
| COC(=O)NNC1=CC(=O)CC(C)(C)C1 | -5.15 | – |
| CCCc1nn2c(=O)cc(COC(=O)c3ccc(NC(=O)COc4ccc(F)cc4)cc3)nc2s1 | -22.2 | – |
| O=C(Nc1ccc(S(=O)(=O)Nc2nccs2)cc1)c1cc(-c2ccncc2)nc2ccccc12 | 28.4 | – |
| CCOc1ccccc1-n1c(SCC(=O)N2CCCC2)nnc1-c1ccoc1C | -5.39 | – |
| COc1cc(NC(=O)CSC(=S)N2CCCC2)c(OC)cc1Cl | – | 14.6 µM (active) |
| O=C(CSCc1ccc(Cl)cc1)N1CCCCC1 | – | 16.4 µM (active) |
| CCCOc1ccc(C2c3c(oc4cc(C)c(C)cc4c3=O)C(=O)N2CCCN2CCOCC2)cc1 (stereo not given) | -19.8 | – |
| C(=C\c1ccccc1)/CSc1nnc(-c2cccnc2)n1Cc1ccco1 | 4.04 | – |
| Cc1cccc(N2CCN(c3c(CN4CCCC4)c(=O)oc4ccccc34)CC2)c1C | 5.73 | – |
| Cc1cccc(-c2c(NC(=O)c3ccco3)oc3ccc(Cl)cc3c2=O)c1 | – | 25.9 µM (active) |
| CCOC(=O)N1CCC(Nc2c(NCCCN3CCN(CC)CC3)c(=O)c2=O)CC1 | -10.5 | – |
| Cc1ccc(C(=O)OCC(=O)N2CCCCCC2)cc1S(=O)(=O)N1CCOCC1 | 4.19 | – |
| Cc1ccc(S(=O)(=O)CCC(=O)OCC(=O)N(C)C2CCS(=O)(=O)C2)cc1 (stereo not given) | -9.23 | – |
| CCOc1cc(-c2cc(-c3ccc(NC(C)=O)cc3)nc(N)c2C#N)ccc1O | – | 20.6 µM (active) |
| CCN(CC)S(=O)(=O)c1cc(C(=O)Nc2ccccn2)ccc1C | -24.1 | – |
| CC(=O)c1ccc(NC(=O)c2ccc3c(Cl)c4c(nc3c2)CCCC4)cc1 | – | 18.4 µM (active) |
| Cc1ccc(S(=O)(=O)N2CC(O)C[C@H]2C(=O)OCC(=O)Nc2ccc(N3CCOCC3)cc2)cc1C (stereo not given in full) | 14.4 | – |
| CN(CC(=O)Nc1ccc(Cl)cc1)C(=O)CNC(=O)c1ccc2ccccc2c1 | -10.7 | – |
| O=C(COC(=O)CNC(=O)C1CCCCC1)NCc1ccccc1 | -19.7 | – |
| O=C(NC(=S)N1CCN(Cc2ccccc2)CC1)c1ccccc1 | -11.6 | – |

| Structure (SMILES) | activity change, negative = growth inhibition [%] | Potency |
| --- | --- | --- |
| Cc1ccc(-c2ccnc3nc(Sc4ncc(C(F)(F)F)cc4Cl)nn23)cc1 | -13.8 | – |
| O=C(Nc1ccccc1)O/N=C1/CCCc2occc21 | -5.58 | – |
| Cc1ccc(NS(=O)(=O)c2ccc(-c3ccc(=O)[nH]n3)o2)c(C)c1 | 7.41 | – |
| Cc1cc(NC(=O)CCC(=O)N(c2ccccc2)C(C(=O)NC2CCCC2)c2ccncc2)no1 (stereo not given) | -2.03 | – |
| CC(=O)N1CC(=O)N(CC(=O)Nc2ccc(Br)cc2)C1=S | -22.6 | – |
| Cc1ccc(-c2c3c(=O)n(C)c(=O)n(C)c3cn2-n2cnnc2)cc1 | – | 20.6 µM (active) |
| COc1cc(/C=C2/SC(=S)N(Cc3ccccc3)C2=O)cc(OC)c1O | -27.9 | – |
| COCCNC(=S)N(CCc1c(C)[nH]c2ccc(C)cc12)Cc1cccnc1 | -10.3 | – |
| CCOC(=O)CCc1c(C)c2ccc(OCc3nn[nH]n3)c(C)c2oc1=O | 18.3 | – |
| Cc1ccc(C(=O)OCC(=O)NC(=O)Cc2ccccc2)c(O)c1 | 11.2 | – |
| COC(=O)COc1ccc2oc(=O)cc(C)c2c1 | -6.39 | – |
| O=C(Nc1ccc(S(=O)(=O)N2CCCC2)cc1Cl)C1=COCCO1 | -23.1 | – |
| COc1cccc(C(=O)NC2(C(F)(F)F)C(=O)Nc3c2c(=O)[nH]c(=O)n3-c2ccc(C)cc2)c1 (stereo not given) | – | 23.1 µM (active) |
| CCc1nc2c(OCc3ccc(Cl)cc3Cl)cccn2c1N(C)C(=O)C(C)C | – | 8.2 µM (active) |
| CC(C)C(=O)NC(NC(=S)NC1CCS(=O)(=O)C1)C(Cl)(Cl)Cl (stereo not given) | -0.69 | – |
| COc1ccc(CN(C)C(=O)Cc2ccsc2)c(OC)c1OC | -6.23 | – |
| CCc1nc2ccc(C(=O)N3CCN(S(=O)(=O)CC)CC3)cn2c1N(C=O)CCC(C)C | -19.4 | – |
| COc1ccc(S(=O)(=O)N(C)C)cc1NC(=O)CSc1ncccn1 | – | 13 µM (active) |
| CCOc1ccccc1N=C1NC(=O)CS1 | -4.09 | – |
| O=C(CSC(=S)N1CCOCC1)c1cc(Br)cc(Br)c1O | -13.5 | – |
| Cc1c(Cl)cnc(NC(=O)COC(=O)C2CCCC2)c1Cl | 14.7 | – |
